Among the data in PubChem BioAssay AID1490 (National Center for Advancing Translational Sciences (NCATS), 2009) are largest response in the series, negative = inhibition and Potency values, retold here.

Values joined by “and” are separate entries in the source; they are usually repeats but may differ in a detail not shown here. Identical values can stand only once. About 11,000 (3.5%) of roughly 310,000 compounds were called active. Inconclusive results (about 4%) are left out. For the sample, actives were picked, then their nearest neighbours and some compounds at random. A number with no mark means an inactive call. The call rests on the fitted dose curve; in most records, active means well fitted inhibition curve with a large enough effect; inconclusive means small, poorly fitted or top-dose-only effect, or another doubt; inactive means no such curve, though single readings can be large or run the other way.
Potency means the concentration at half of the fitted maximal effect.

For the experiment, the target named is 4'-phosphopantetheinyl transferase ffp (Bacillus subtilis) (UniProt Q9F4F7). Description: qHTS Assay for Inhibitors of Bacillus subtilis Sfp phosphopantetheinyl transferase (PPTase).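 Further: the enzyme is Sfp with the accession as filed and its product quenches rhodamine fluorescence.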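 On largest response in the series, negative = inhibition: 0% = enzyme reaction without inhibitor and -100% = no enzyme wells.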 To be noted: Biochemical Sfp PPTase activity. The gist of the method: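 Compounds were incubated with enzyme (final 15 nM) for 15 min at room temperature before substrate addition started the reaction. Fluorescence at 525 nm excitation, 598 nm emission was recorded immediately and after 30 minutes.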
A general note: Quantitative high-throughput screening tests each substance at several concentrations.
As for `CCN(CC)c1ccc2cc(C(N)=O)/c(=N\NC(=O)c3ccncc3)oc2c1`, the largest response in the series, negative = inhibition was -4.99%.

For `O=C(Nc1cccc(Cl)c1)OCc1ccccn1`, the largest response in the series, negative = inhibition is 3.07%.

In the case of `Cc1ccc2c(N)c(C(=O)c3ccccc3)sc2n1`, the largest response in the series, negative = inhibition was -25.4%.

`Cc1ccc(C(=O)c2c(NC(=O)c3ccccc3)sc(C)c2C)cc1`: the Potency was 28.2 µM (active).

In the case of `O=C(NCc1ccco1)c1cccn2c(=O)c3c4c(sc3nc12)CCCC4`, the Potency was 44.7 µM (active).

As for `CN(C)c1ccc(NC(=O)CN2C3CCCC2CC(NC(=O)c2ccccc2)C3)cc1` (centres undefined), the largest response in the series, negative = inhibition was -10%.

Regarding `CC(C)(C)C1C/C(=C/c2ccco2)C(=O)/C(=C/c2ccco2)C1` (centres undefined), the Potency is 20 µM (active).

In the case of `Cc1ccc(CNC(=O)Cn2cnc(S(=O)(=O)N3CCCCC3)c2)o1`, the largest response in the series, negative = inhibition was 14.3%.

Consider `CCOCCCNC(=S)Nc1ccc2nc(N3CCN(CC)CC3)cc(C)c2c1`, for which the largest response in the series, negative = inhibition is 10.7%.

For the compound `C=CC(=O)c1ccc2ccccc2c1`, the Potency is 3.55 µM (active) and 31.6 µM (active).

`O=C(CCn1nnnc1CN1CCOCC1)N1CCC(c2ccccc2Cl)C1` (centres undefined): the largest response in the series, negative = inhibition was 10.9%.

In the case of `COC(=O)[C@@]1(Cc2ccccc2)[C@H]2c3cc(C(=O)N4CCCC4)n(Cc4ccc(C)o4)c3C[C@H]2CN1C(=O)c1ccccc1`, the Potency is 56.2 µM (active).

Turning to `CCc1nc(NCCO)c(C#N)c2c1CCCC2`, the largest response in the series, negative = inhibition was -0.704%.

As to `O=C(CN1CCN(S(=O)(=O)/C=C/c2ccccc2)CC1)NC(=O)NCc1ccco1`, the largest response in the series, negative = inhibition was -18.1%.

For the compound `N#C/C(=C/c1ccc(N2CCCCC2)o1)C(=O)NCCc1c[nH]c2ccccc12`, the largest response in the series, negative = inhibition is -16.2%.

On to `Cc1cc(NC(=O)CSc2nc3c(cc2C#N)CCCCC3)no1`, for which the largest response in the series, negative = inhibition was 15.4%.

As for `CC(=O)OC1C([N+]2(C)CCCCC2)C[C@H]2C3CC[C@H]4C[C@H](OC(C)=O)C([N+]5(C)CCCCC5)CC4(C)C3CCC12C` (some centres undefined), the largest response in the series, negative = inhibition is 11.5%.

For `O=C(CSc1ncn[nH]1)Nc1nsc(-c2ccccc2)n1`, the largest response in the series, negative = inhibition is 9.26%.

As to `O=C(CCCn1c(SCC(=O)c2ccccc2)nc2ccccc2c1=O)NCC1CCCO1` (centres undefined), the largest response in the series, negative = inhibition is -21.1%.

On to `CSc1ccc(CCNC(=O)CS(=O)(=O)Cc2nc(-c3ccccc3F)oc2C)cc1`, for which the largest response in the series, negative = inhibition was 17.7%.

Take `Cc1cc(S(=O)(=O)NC2CCCC2)ccc1-n1cnnn1`: the largest response in the series, negative = inhibition was 16.3%.

Regarding `Cc1ccc(OC(=O)c2cncc(Br)c2)c(C)c1`, the largest response in the series, negative = inhibition was -4.31%.

As to `CC(C)Cn1cnc2c1c(=O)n(CC(=O)NN)c(=O)n2Cc1ccccc1`, the largest response in the series, negative = inhibition is 10.8%.

On to `COc1cc2c(cc1OC)CC(=O)N(CCCN(C)C[C@H]1Cc3cc(OC)c(OC)cc31)CC2`, for which the largest response in the series, negative = inhibition is 9.18%.

As to `CN(C)S(=O)(=O)c1ccc(N2CCCC2)c(C(=O)Nc2cccc(F)c2)c1`, the largest response in the series, negative = inhibition is -1.67%.

As for `N#C/C(=C\c1ccc(O)c(O)c1)C(=O)NCc1ccccc1`, the largest response in the series, negative = inhibition was -22.3% and -19.4%.

`NC(=O)c1c(Nc2nc3c(F)cccc3s2)sc2c1CCCC2`: the Potency is 44.7 µM (active).

Regarding `Oc1ccc(-c2[nH]ncc2-c2nc3ccccc3s2)c(O)c1`, the largest response in the series, negative = inhibition was 2.93%.

Regarding `CCOc1cc(C)ccc1OCc1nnc(SCC(=O)Nc2cccc(C(=O)O)c2)n1-c1ccccc1`, the largest response in the series, negative = inhibition is 22.3%.

As for `Cc1cc(N(C)C)nc(Cl)n1`, the largest response in the series, negative = inhibition is -4.8%.

For `CCOC(=O)C1(C)NC(c2ccco2)C2C(=O)N(c3ccccc3)C(=O)C21` (centres undefined), the largest response in the series, negative = inhibition was 27.2%.

With `CSc1n[nH]c(=S)n1N`, the Potency was 44.7 µM (active).

As to `Cc1ccc(S(=O)(=O)c2c[nH]c3ccc(C)cc3c2=O)cc1`, the largest response in the series, negative = inhibition was 18.3%.

For the compound `O=C(Cc1ccccc1)n1nc(-c2ccccc2)nc1NCc1ccco1`, the largest response in the series, negative = inhibition was 0.0328%.

As for `COC(=O)c1sc(N2CCN(Cc3ccccc3)CC2)nc1N`, the largest response in the series, negative = inhibition is -0.821%.

As for `CC(OC(=O)c1ccc2noc(-c3ccccc3)c2c1)C(N)=O` (centres undefined), the largest response in the series, negative = inhibition is 9.21%.

In the case of `Cc1csc(NC(=O)c2ccc(-c3ccc(Cl)cc3Cl)o2)n1`, the largest response in the series, negative = inhibition is 1.33%.

In the case of `Cc1ccnc(SCC(N)=O)n1`, the largest response in the series, negative = inhibition was 7.56%.

In the case of `Cn1c(=O)n(C)c2cc(S(=O)(=O)Nc3ccc(F)cc3)ccc21`, the largest response in the series, negative = inhibition is 7.57%.

In the case of `CCN(CC(=O)Nc1ccc(S(=O)(=O)N2CCCC2)cc1)CC(=O)Nc1cccc(OC)c1`, the Potency is 79.4 µM (active).

With `CCc1ccc2c(c1)C1(NN=C(c3ccccc3)S1)C(=O)N2` (centres undefined), the Potency is 8.91 µM (active).

For `CSc1cc(C)[nH]c(=O)n1`, the largest response in the series, negative = inhibition was 7.92%.

As for `COC(=O)C(CC(=O)Nc1cc(C)ccc1C)Nc1ccccc1OC` (centres undefined), the largest response in the series, negative = inhibition is 28.6%.

In the case of `COc1ccccc1C(=O)N/C(=C/c1ccco1)C(=O)Nc1ccc(C(=O)O)cc1`, the Potency was 50.1 µM (active).

As for `CC1CCN(CC(=O)Nc2nccs2)CC1`, the largest response in the series, negative = inhibition is 6.83%.

As for `CCN(CC)c1ccc(/C=N/Nc2nc(C)cc(C)n2)c(O)c1`, the largest response in the series, negative = inhibition was -14.7%.

With `CCCCc1nnc(NC(=O)CSc2nc(C)cc(=O)[nH]2)s1`, the largest response in the series, negative = inhibition was 9.76%.

On to `Cc1ccc(NC(=O)/C(=C\c2ccccc2)NC(=O)c2ccco2)cc1`, for which the largest response in the series, negative = inhibition was 12.3%.

For the compound `CN(C)C(=O)c1ccc(NC(=O)c2ccccc2-c2ccccc2)cc1`, the largest response in the series, negative = inhibition is -2.24%.
